Assay outcomes as filed in PubChem BioAssay.
NS1 function inh = blocks influenza NS1 protein function; Potency, µM (doses to about 46.1 µM), for the others: at the top dose activity, positive = more growth; AID 2326; hit rate 0.4% among 270,000; calls by dose curve; note: potency is the fitted concentration of half-maximal effect; actives are rising curves; nearly all actives have a fitted effect of over 50% in size
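Read-out: OD600 growth recovery of NS1-expressing budding yeast. Cells grown overnight at 30C in -URA glucose medium, washed, resuspended and diluted 1:100 in 2% galactose assay medium, pH 6.0. Same strain lacking NS1 served as positive control.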
Cycloheximide cs = counter-screen for Shiga toxin inhibitors: cycloheximide protein synthesis inhibition; cell reporter, cycloheximide protein synthesis inhibition counterscreen; max response, %; hit rate 12% among 300,000; in the data active = max response mostly above about 13%, no sharp cut-off; inactive = mostly below about 14%; note: read at 38.3 µM for the half of the compounds with a filed dose; 0% is about no effect
Shiga toxin inh = blocks Shiga toxin action in Vero cells; Vero cells, Shiga toxin protein synthesis inhibition reporter; inhibition, % at 38.7 µM; hit rate 9.2% among 290,000; in the data active = inhibition mostly above about 28%, no sharp cut-off; inactive = mostly below about 43%; note: 0% is about no effect
Pf growth 96h = inhibits malaria parasite growth, 96 h; P. falciparum luciferase reporter growth, 96 h; Potency, µM (series often up to 28.7 µM), without a hit: at the highest dose activity change, negative = inhibition, most hits filed as inhibitors; hit rate 6.9% among 320,000; note: potency is the fitted concentration of half-maximal effect; % is set by controls: 0 for no effect and ±100 for the full control effect
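Two-generation exposure (96 h) targets delayed-death phenotype. Reporter parasites carrying integrated firefly luciferase, in red cells at 2% hematocrit and 0.05% parasitemia final, kept at 37 C, 5% CO2; luminescence loss indicates inhibition.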
Sm TGR block = blocks Schistosoma mansoni thioredoxin glutathione reductase; hit rate 3% among 360,000; AID 485364; purified TGR, DTNB reduction, TNB absorbance 405 nm; Q962Y6; Potency, µM (doses to about 114 µM), inactives show at the highest dose activity change, negative = inhibition, hits mostly inhibitors; note: potency is the fitted concentration of half-maximal effect; % is set by controls: 0 for no effect and ±100 for the full control effect; nearly all actives have a fitted effect of over 60% in size
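TGR 20 nM + NADPH 100 uM (dispensed conc.), cpd preinc 15 min RT; start with NADPH (500 uM addition) then DTNB (15 mM addition). Kinetic TNB absorbance, 405 nm filter. Four-parameter Hill fit across titration.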
Pf growth 48h = P. falciparum growth inhibition at 48 hours (one generation) | Potency, µM (series often up to 28.7 µM), for inactives: at the highest dose activity change, negative = inhibition, usual class: inhibitors | P. falciparum luciferase growth in erythrocytes, 48 h | hit rate 5.9% among 310,000; note: potency is the fitted concentration of half-maximal effect; % is set by controls: 0 for no effect and ±100 for the full control effect
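First compound was added to culture medium, then infected red cells at 0.1% parasitemia and 2% hematocrit (final). After incubation at 37 C under 5% CO2, luciferase detection reagent was dispensed and light output recorded.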
* marks the source's active call; other numbers are inactive results; ? = inconclusive; · = not tested or not shown; [ ] = another dose, or the depositor's remark. The list is not random: actives were taken first. Their share in the collection is about 21%. Unless noted, calls come from the whole dose curve; as a rule, active = well fitted curve in the direction sought with a large enough effect; inconclusive = small, poorly fitted or top-dose-only effect, or another doubt; inactive = no such curve, though single readings can be large; an effect the other way counts as inactive or inconclusive.

SMILES	NS1 function inh	Cycloheximide cs	Shiga toxin inh	Pf growth 96h	Sm TGR block	Pf growth 48h
COc1ccc2[nH]c3c(N4CCc5ccccc5C4)ncnc3c2c1	-6.1%	28.4*	13.5	?	13.3%	?
COC(=O)CN1C(=O)S/C(=C/c2cc(C)n(C)c2C)C1=O	3.5%	28.3*	35.4*	?	?	68.1%
Cc1ccc(C2C(C(=O)c3sc(C)nc3C)=C(O)C(=O)N2CCN2CCOCC2)o1 (stereo unspecified)	-10.9%	-3.0	-7.3	30.1%	39.8µM*	2.0%
Cc1cc2n(n1)C(c1ccc3c(c1)OCO3)Nc1ccccc1-2 (stereo unspecified)	-27.7%	10.9	-1.7	27.2%	-12.7%	42.5%
Cc1ccc(CN=C(Nc2ccccc2)NC2CCCCC2)cc1	-0.5%	-3.1	6.6	?	6.3%	10.4µM*
CC(C)[N+](C)(CCOC(=O)C1c2ccccc2Oc2ccccc21)C(C)C	-3.3%	-4.1	-7.4	0.0147µM*	17.5%	?
Cn1c(=O)c(C(=O)COC(=O)c2cc(C(F)(F)F)nc3c(C(F)(F)F)cccc23)c(N)n(CC2CC2)c1=O	-5.7%	-3.7	-17.2	-20.4%	-2.6%	6.0%
Cc1cc(NCCCn2ccnc2)n2nc(-c3ccc(F)cc3)cc2n1	-0.3%	20.3*	29.2*	-3.7%[5.75 µM]	-6.5%	4.15µM*
CC(C)N1C(=O)CCC1C(=O)NCc1cccs1 (stereo unspecified)	·	43.5*	72.5	-5.4%	8.7%	23.8%
CCOc1ccc(-c2cc(C(=O)NN=C3CCN(C)CC3)[nH]n2)cc1	·	24.8*	60.1*	20.3%	-5.4%	0.7%
COc1cc2c(cc1NC(=O)c1cccnc1)oc1ccccc12	-175.5%	28.6*	56.9	105.8%	0.4%	·
CCCCN(C)CCCNC(=O)Cn1ncc2c3ccccc3n(Cc3cccc(Cl)c3)c2c1=O	·	·	·	·	-30.1%	·
CCOC(=O)c1sc(NC(=O)Nc2ccccc2)cc1C	-18.5%	151.5*	99.0*	-106.8%	2.4%	-55.3%
COc1ccc(CNC(=O)CN(Cc2ccc(Cl)cc2)S(=O)(=O)c2ccccc2)cc1	-13.9%	-2.0	16.3	·	5.8%	-17.9%
Cc1cc(-c2nn(-c3ccccc3)cc2/C=C2\SC(N)=NC2=O)ccc1OC(C)C	-2.2%	-3.3	-10.7	?	6.3%	-6.2%
CC(C)Oc1cccc(C(=O)NC(=S)NCc2cccnc2)c1	16.1%	2.7	-5.0	?	-23.3%	-12.0%
O=C(COc1ccc(Br)cc1)N/N=C1\SCC(=O)N1c1ccc(F)cc1	9.0%	-7.6	-5.7	-29.6%	-28.8%	19.7%
Cc1ccc2c(c1)C(=O)CC(O)(C(F)F)O2 (stereo unspecified)	-3.3%	-2.0	-7.3	3.0%	111.6%	0.0%
Cc1ccc(OC(C)C(=O)NCC2(N3CCOCC3)CCCCC2)cc1C (stereo unspecified)	·	·	·	·	6.3%	·
COc1ccc(CCNC(=O)CCCCn2c(=O)c3ccccc3n(CC(=O)Nc3ccc(C)cc3C)c2=O)cc1OC	·	·	·	·	8.0%	·
O=C(NCc1cccnc1)c1ccc([N+](=O)[O-])o1	-2.4%	31.2*	30.1	?	?	4.15µM*
COC(=O)C1(C)NC(c2ccc(OC)cc2)C2C(=O)N(c3ccccc3)C(=O)C21 (stereo unspecified)	6.5%	-1.7	-3.4	28.9%	0.2%	?
CCOc1ccc(NC(=O)CN(C)C(=O)CSCc2cccc(C)c2)cc1OCC	·	·	·	14.7µM*	1.8%	?
O=C1/C(=C/c2cccnc2)SC(=S)N1Nc1ccccc1	0.5%	-0.3	-3.1	?	2µM*	?
CCCCN(C(=O)Cn1nnc2ccccc21)C(C(=O)NCc1ccco1)c1ccncc1 (stereo unspecified)	-11.9%	7.3	-13.1	-9.2%	56.2µM*	8.0%
SMILES	NS1 function inh	Cycloheximide cs	Shiga toxin inh	Pf growth 96h	Sm TGR block	Pf growth 48h
O=C(Cc1ccc(Cl)cc1)Nc1ccccc1Sc1ccccc1	1.9%	5.8	8.0	?	-17.7%	-18.4%
COC(=O)C(Cc1ccc(OC(=O)c2ccc(C(F)(F)F)cc2)cc1)N1Cc2ccccc2C1=O (stereo unspecified)	0.2%	42.7*	69.3*	66.9%	-11.5%	38.8%
CCOC(=O)N1CCC2(CC1)CC(=O)c1c(ccc3oc(C(=O)O)c(C)c13)O2	13.6%	-0.9	-6.1	·	5.9%	-15.6%
CCOc1ccccc1NC(=O)NNS(=O)(=O)c1ccc([N+](=O)[O-])cc1	9.3%	-1.2	-3.3	0.0%	3.6%	-6.1%
Cc1cc(C)cc(NCc2ccncc2)c1	?	-0.7	4.5	?	3.2%	12.7%
COc1ccccc1N/N=C/c1ccc2c(c1)OCO2	7.4%	38.5*	44.9	49.9%	?	5.7%
O=C(Nc1cccc(F)c1)N1CC=C(c2ccc(Cl)cc2)CC1	-139.7%	45.8*	75.1*	5.86µM*	-15.0%	·
CCOC(=O)N/N=C\c1ccc(OC/C=C/c2ccccc2)c(OC)c1	-21.1%	11.9	22.5	50.3%	2.7%	1.85µM*
CCCCNCC(=O)Nc1ccc(NC(=O)CNCCCC)cc1	18.1%	-2.7	-17.9	11.7µM*	13.3%	?
CCCCOc1ccc(CN2CCSCC2)cc1	-12.3%	29.5*	42.1*	-20.9%	7.1%	44.8%
CC(C)(C)NS(=O)(=O)c1ccc(NC(=S)NC(=O)C2CC2)cc1	12.7%	17.6	2.7	?	?	-11.3%
NC(=O)NC(=O)CSc1nc2sc(-c3ccccc3)cc2c(=O)n1-c1ccccc1	·	11.0*	19.9	38.7%[5.75 µM]	-0.8%	16.8%
O=C1c2[nH]nc(-c3ccccc3O)c2C(c2ccc(Cl)cc2)N1Cc1ccco1 (stereo unspecified)	·	·	·	·	9.6%	·
O=C(CCN1C(=O)c2ccccc2S1(=O)=O)Nc1ccc(F)cc1F	2.5%	6.0	-8.1	-10.4%	0.8%	26.2%
Oc1ccc(-c2nc(-c3ccccc3)c(-c3ccc(Br)cc3)[nH]2)cc1	·	·	·	·	13.6%	·
CCCCC(=O)Nc1cccc(NC(=O)c2ccccc2Br)c1	-12.8%	-1.5	-1.2	6.2%	5.4%	-1.0%
O=C(NCCN1CCOCC1)c1cc(-c2ccccc2Cl)on1	-2.5%	12.7	22.5	?	8.4%	42.2%
Cn1c2ccccc2c(=O)c2ccc(-c3ccc4c(c3)OCO4)cc21	-3.9%	30.9*	45.6*	9.28µM*	-20.0%	55.6%
CCC(C)(C)n1nnnc1C(c1ccc2ncccc2c1)N1CCCC(C)C1 (stereo unspecified)	-16.5%	-0.5	1.7	10.4µM*	3.4%	?
CCN(C(=O)CSc1nnc(-c2c[nH]c3ccccc23)o1)C1CCS(=O)(=O)C1 (stereo unspecified)	·	6.8	-5.1	?	2.2%	3.9%
CC(=O)NC(=S)Nc1ccc2oc(-c3cc(F)c(F)cc3Cl)nc2c1	1.9%	24.0*	52.7	176.5%	·	170.5%
